Screen size: about 340,000 compounds; about 8,500 (2.5%) were called active.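 Rule for the calls: active = melting temperature shift of at least 10% of the positive control shift, at one fixed dose; inactive = the rest.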 This excerpt belongs to a sample that is enriched for actives.
These compounds were tested on Glutamate receptor ionotropic, NMDA 3A (GRIN3A) ligand-binding domain (assay: NR3A LBD thermal stabilization by compounds – biophysical, differential scanning fluorimetry, uHTS, primary screen (AID 1259313)). Conditions: at 25 µM, active compounds read high, 0% = protein alone, 100% = glycine-bound protein.

SMILES	Tm shift relative to glycine control
CCOc1ccc(N2C(=O)CC(N(CCc3ccc(OC)c(OC)c3)C(=S)Nc3ccccc3)C2=O)cc1 (stereo not given)	14.8% (active)
CC1(C)C=Cc2c(ccc3c2OC[C@@H](c2ccc(O)cc2O)C3)O1	8.09% (inactive)
CCCCNC(=O)CSc1nc2ccc(NC(=O)CSc3nnc(N)s3)cc2s1	1.91% (inactive)
CCCc1cc(=O)oc2c(C)c(OC(C)C(=O)NCC(O)c3ccccc3)ccc12 (stereo not given)	0% (inactive)
O=C(Cn1c2[n+](c3ccc(C(F)(F)F)cc31)CCCCC2)Nc1c(F)cccc1F	-0.45% (inactive)
COC(=O)c1cc(S(=O)(=O)N2CCN(c3cc(C)ccc3C)CC2)c[nH]1	-17% (inactive)
NC(=O)C1(Nc2ccc(-c3ccccc3)cc2)CCCC1	2.37% (inactive)
COc1ccc(C)cc1-n1nnnc1SCc1nc2ccccc2c(=O)[nH]1	0.31% (inactive)
c1ccc(CCc2ccccn2)cc1	1.84% (inactive)
CCCCOC(=O)Nc1sc2nc(C)cc(C)c2c1-n1cccc1	11% (active)
CC(=O)N1CCN(CC(=O)Nc2ccc(SC(F)F)cc2)CC1	-2.44% (inactive)
CCCc1cc(C(=O)Nc2ccc(C(=O)OC)cc2)cs1	-10.4% (inactive)
C=CCSc1nnc(Cn2c(=O)sc3ccccc32)n1C	-0.55% (inactive)
CN(C(=O)c1cccc(NC(=O)Cc2ccc(NC(=O)C3CCCN(C(=O)C4CC4)C3)cc2)c1)C1CC1 (stereo not given)	1.17% (inactive)
Oc1[nH]c2ccc(Br)cc2c1N=Nc1nn[nH]n1	4.42% (inactive)
NC(=O)Nc1ccccc1C(=O)NCCc1ccccc1	-3.04% (inactive)
COc1ccc(CCNC(=O)CSc2nnc3ccc(-c4ccncc4)nn23)cc1	-0.92% (inactive)
CCOC(=O)N1CCN(C(=O)c2cn(C)c3ccc(S(=O)(=O)N(CC)CC)cc3c2=O)CC1	0% (inactive)
COc1ccc(-c2cc(C(=O)Nc3ccccc3O)c3ccccc3n2)cc1	21% (active)
N#C/C(C(=S)Nc1ccccc1)=C1/NN=C(N2CCOCC2)N1c1ccccc1	1.45% (inactive)

SMILES	Tm shift relative to glycine control
COc1ccc(/C=C(\C#N)c2c[nH]c3ccccc23)cc1	35.2% (active)
COc1ccc(-c2noc(C(C)NS(=O)(=O)c3ccc(NC(C)=O)cc3)n2)cc1 (stereo not given)	-8.89% (inactive)
O=C(/C=C/c1ccc(Cl)cc1)Nc1ccc(Br)cn1	0.46% (inactive)
CC1CCN(C2=NC(=O)/C(=C/c3ccc(O)cc3)S2)CC1	-0.54% (inactive)
Oc1cccc(C2c3[nH]c4ccccc4c3CCN2Cc2cnn(-c3ccccc3)c2)c1 (stereo not given)	9.57% (inactive)
CNC(=S)N/N=C/c1cn(Cc2ccc(C)cc2)c2ccccc12	-1.66% (inactive)
Cc1c(C(=O)NNC(=O)c2ccncc2)oc2ccccc12	2.4% (inactive)
O=C(COC(=O)c1c2c(nc3ccccc13)/C(=C\c1cccs1)CCC2)Nc1ccccc1Cl	14.6% (active)
COc1ccc(S(=O)(=O)Nc2ccc3cn[nH]c3c2)cc1[N+](=O)[O-]	-8.84% (inactive)
Nc1cccc(-c2cc(-c3ccccc3)nc(-c3cccc(N)c3)n2)c1	42.8% (active)
O=[N+]([O-])c1cccc(/C=N/Nc2ncc(Br)cn2)c1	-2.79% (inactive)
CC1(C)CC(=O)C=C(NCCCN2CCCC2=O)C1	-0.27% (inactive)
O=C(c1ccc(F)cc1)c1c[nH]c(C(=O)NCc2cccnc2)c1	-1.06% (inactive)
CCOc1ccc2nc(/N=C/c3nc(-c4ccccc4)oc3O)sc2c1	38% (active)
CCn1c(SCC(=O)NC2CC2)nnc1-c1ccccc1OC	-19.3% (inactive)
CC(C)Oc1ccc(S(=O)(=O)N2CCOCC2)cc1NC(=O)C1CCCC1	2.72% (inactive)
NC(=O)Cn1cc(/C=N\NS(=O)(=O)c2ccccc2)c2ccccc21	-34.7% (inactive)
O=C(Nc1c(Br)cc2c(c1Br)Cc1cc([N+](=O)[O-])ccc1-2)C(Cl)Cl	-1.4% (inactive)
CCOc1cc(-c2cc(-c3ccc(NC(C)=O)cc3)nc(N)c2C#N)ccc1O	-13.2% (inactive)
CC(=O)Nc1cccc(Nc2nc(-c3cccs3)nc3ccccc23)c1	1.63% (inactive)
